Measurements from PubChem BioAssay AID743131 (Broad Institute, 2013).
Entries with a potency or affinity are not part of this list. Inconclusive results are not listed. Active and inactive are the calls of the source.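 The calls were made as follows: active = cell viability loss with a fitted half-maximal concentration at or below twice the top valid dose; inconclusive = flat curve losing 30 to 70% viability, or a poor fit; inactive = the rest.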

Assay: HEK293 cell cytotoxicity, dose response, cytotoxicity control, ATP luminescence, dry powder, set 3 (AID 743131)

**Q.** Which outcome does the source give for `Fc1cccc2c1[nH]c(=S)n2CCOc1ccccc1` here?
**A.** Its outcome is “inactive”.

**Q.** For `CCOc1ccc(OCCn2c(=S)[nH]c3ccccc32)cc1`, which outcome is on record?
**A.** The outcome was “inactive”.

**Q.** With `CCOC(=O)c1c(-c2ccc(OC)cc2)csc1NC(=O)CN(C)CC(=O)N(C)C` as the compound, how does the outcome read?
**A.** The outcome was “inactive”.

**Q.** With `Cc1ccc(OCCn2c(=S)[nH]c3ccccc32)cc1` as the compound, how does the outcome read?
**A.** Its outcome is “inactive”.

**Q.** With `Cc1ccc(OCCn2c(C)nc3ccccc32)cc1` as the compound, how does the outcome read?
**A.** The outcome was “inactive”.

**Q.** Which outcome does the source give for `CCOC(=O)c1c(-c2ccc(F)cc2)csc1NC(=O)CN1CCN(CC)CC1` here?
**A.** Its outcome is “inactive”.

**Q.** For `COC(=O)C1=C(C)N(Cc2ccc(Cl)cc2)C(=S)NC1c1ccc(Br)cc1` (stereo not given), which outcome is on record?
**A.** The outcome was “inactive”.

**Q.** For `Cc1ccc(OCCn2c(SCCO)nc3ccccc32)c(C(C)C)c1`, which outcome is on record?
**A.** The outcome was “inactive”.

**Q.** For `Cc1ccc2c(c1)[nH]c(=S)n2CCOc1ccccc1`, which outcome is on record?
**A.** Its outcome is “inactive”.

**Q.** Which outcome does the source give for `Fc1ccccc1OCCn1c(=S)[nH]c2ccccc21` here?
**A.** Its outcome is “inactive”.

**Q.** With `S=c1[nH]c2cccc(Cl)c2n1CCOc1ccccc1` as the compound, how does the outcome read?
**A.** The outcome was “inactive”.

**Q.** Which outcome does the source give for `COC(=O)C1=C(C)N(Cc2ccc(Br)cc2)C(=S)NC1c1ccc(F)cc1` (stereo not given) here?
**A.** The outcome was “inactive”.

**Q.** Which outcome does the source give for `COC(=O)C1=C(C)N(Cc2ccc(Br)cc2)C(=S)NC1c1ccc(OC)cc1` (stereo not given) here?
**A.** The outcome was “inactive”.

**Q.** Which outcome does the source give for `O=c1[nH]c2ccccc2n1CCOc1ccccc1` here?
**A.** The outcome was “inactive”.

**Q.** With `S=c1[nH]c2ccccc2n1CCOc1ccc(Cl)cc1` as the compound, how does the outcome read?
**A.** The outcome was “inactive”.

**Q.** With `COC(=O)C1=C(C)N(Cc2ccc(F)cc2)C(=S)NC1c1cccc(F)c1` (stereo not given) as the compound, how does the outcome read?
**A.** Its outcome is “inactive”.

**Q.** Which outcome does the source give for `Cc1ccc(OCCn2cnc3ccccc32)cc1` here?
**A.** The outcome was “inactive”.

**Q.** With `CCOC(=O)c1c(-c2ccc(F)cc2)csc1NC(=O)CN1CCN(C)CC1` as the compound, how does the outcome read?
**A.** Its outcome is “inactive”.

**Q.** With `S=c1[nH]c2ccccc2n1CCOc1ccccc1` as the compound, how does the outcome read?
**A.** The outcome was “inactive”.

**Q.** Which outcome does the source give for `CCOC(=O)c1c(-c2ccc(C(C)(C)C)cc2)csc1NC(=O)CN1CCN(C)CC1` here?
**A.** The outcome was “inactive”.
